Experimental data from PubChem BioAssay.
Active and inactive are the calls of the source.

Tests used:
[1] = A549 cell viability effects, profiling panel, calcein-AM fluorescence, 48 h, basal (AID 1162); settings: higher = more signal
[2] = adipocyte viability effects, profiling panel, cell-based, 3T3-L1 adipocytes, calcein-AM fluorescence, 48 h, basal (AID 1163); settings: 3T3-L1 adipocytes viability, higher = more signal
[3] = HepG2 cell viability effects, profiling panel, calcein-AM fluorescence, 48 h, basal (AID 1164); settings: higher = more signal
[4] = MM1S cell viability effects, profiling panel, calcein-AM fluorescence, 48 h, basal (AID 1165); settings: higher = more signal;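 also: viability of MM1S multiple myeloma cells under basal unstimulated conditions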
[5] = basal RPMI8226 viability, no added stimulus, profiling panel, cell-based, calcein-AM fluorescence, 48 h, PK04 Diversity Set (AID 1166); settings: RPMI8226 myeloma viability, higher = more signal;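 also: cells grown under basal conditions without added stimulus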
[6] = basal HepG2 mitochondrial membrane potential changes, profiling panel, cell-based, JC-1 fluorescence, 24 h, 100 nL compound (AID 1167); settings: higher = more signal
[7] = basal 3T3-L1 adipocyte mitochondrial potential changes, profiling panel, cell-based, JC-1 fluorescence, 3T3-L1 adipocytes, 24 h, 100 nL compound (AID 1168); settings: JC-1 mitochondrial fluorescence, higher = more signal, called active from +8 up or from −8 down
[8] = basal RPMI8226 mitochondrial membrane potential changes, profiling panel, cell-based, JC-1 fluorescence, 24 h, 100 nL compound (AID 1169); settings: RPMI8226 myeloma, JC-1 mitochondrial potential fluorescence, higher = more signal
[9] = basal MM1S mitochondrial membrane potential changes, profiling panel, cell-based, JC-1 fluorescence, 24 h, 100 nL compound (AID 1170); settings: higher = more signal
[10] = A549 lung cancer cell viability effects, profiling panel, resazurin fluorescence, 24 h, PK04 Diversity Set (AID 1171); settings: higher = more signal, called active from +8 up or from −8 down
Also: test concentration not given here.

Structure (SMILES) | z-score [1] | z-score [2] | z-score [3] | z-score [4] | z-score [5] | z-score [6] | z-score [7] | z-score [8] | z-score [9] | z-score [10]
O=C1C2C=CC(C(O)c3ccccc3)N(Nc3ccccc3F)C2C(=O)N1c1ccccc1 (stereo not given) | -0.826 | -0.717 | 0.925 | -1.06 | 0.379 | 0.12 | -0.0776 (inactive) | -1.04 | -1.29 | -0.412 (inactive)
O=C1O[C@@H](c2ccccc2)[C@@H](c2ccccc2)N2[C@@H](c3ccccc3OCCO)[C@]3(C(=O)Nc4ccc(C#CCCO)cc43)[C@@H](C(=O)N3CCCCCCC3)[C@H]12 | 0.22 | 0.251 | 0.717 | -1.68 | -4.14 | 0.548 | 0.363 (inactive) | -1.11 | -1.63 | -0.184 (inactive)
CC1CC/C=C\[C@H]2OC34C=CCN(C(C)C)C(=O)[C@H]3N(CCCCCCO)C(=O)[C@@H]4C2C(=O)O1 (stereo not given in full) | -0.868 | 1.53 | 0.25 | 1.2 | 0.626 | -0.0558 | -0.0814 (inactive) | -0.426 | -1.04 | 0.599 (inactive)
COCCOC(=O)N1C(=O)[C@@]2(c3cc(C#Cc4ccc(OC)cc4)ccc31)[C@H](c1ccc(O)cc1)N1[C@H](c3ccccc3)[C@H](c3ccccc3)OC(=O)[C@H]1[C@@H]2C(=O)N1CCCCCCC1 | 0.403 | 0.703 | -0.261 | -1.08 | -1.29 | -0.902 | 1.18 (inactive) | -0.464 | -0.414 | -0.0155 (inactive)
C=C(CCCC)/C(=C/C[C@@H](OC(=O)c1ccncc1)c1ccccc1OCCO)c1cnc2ccccc2c1 | 0.453 | 1.21 | -0.158 | -3.2 | -2 | 1.41 | -2 (inactive) | -0.629 | 1.46 | -0.488 (inactive)
COC(=O)C(CC#Cc1ccc2c(c1)[C@]1(C(=O)N2)[C@H](C(=O)N2CCN(c3ncccn3)CC2)[C@H]2C(=O)O[C@H](c3ccccc3)[C@H](c3ccccc3)N2[C@@H]1c1ccc(OCCO)cc1)C(=O)OC | -0.0572 | -0.609 | 1.09 | 0.607 | 0.363 | -0.612 | 0.895 (inactive) | -0.933 | -1.44 | -0.178 (inactive)
O=C1O[C@H](c2ccccc2)[C@H](c2ccccc2)N2[C@H]1[C@@H](C(=O)Nc1nc3ccccc3s1)[C@]1(C(=O)Nc3ccccc31)[C@H]2c1ccc(OCCO)cc1 | -0.52 | 0.0354 | 0.349 | -1.68 | -1.35 | -1.99 | 3.24 (inactive) | -1.07 | -1.83 | 0.0237 (inactive)
CC=CC(O)C1C=CC2C(=O)N(c3ccccc3)C(=O)C2N1Nc1ccccc1F (stereo not given) | -1.68 | -0.161 | -0.182 | 0.807 | -1.85 | -0.866 | -0.961 (inactive) | 0.367 | -0.254 | -0.548 (inactive)
Cc1ccc(S[C@]2(C(=O)O)CC(=O)N(Cc3cc(C(F)(F)F)cc(C(F)(F)F)c3)[C@@H]2c2ccc(CO)cc2)cc1 | -0.192 | -0.228 | -0.618 | -0.424 | -0.82 | -0.555 | -0.717 (inactive) | 0.83 | -0.694 | -0.0055 (inactive)
COCCOC(=O)N1C(=O)[C@@]2(c3cc(C#CC4=CCCCC4)ccc31)[C@H](C(=O)N1CCCCCCC1)[C@H]1C(=O)O[C@H](c3ccccc3)[C@H](c3ccccc3)N1[C@@H]2c1ccc(O)cc1 | 0.868 | 0.936 | 0.474 | -0.625 | -0.593 | -0.239 | 1.02 (inactive) | -0.386 | -0.272 | -1.09 (inactive)
[N-]=[N+]=NCc1ccccc1C[C@@]1(C(=O)N2CCCCC2)N=C(c2ccc(OCCCO)cc2)O[C@@H]1c1ccccc1 | -1.26 | -0.813 | -2.13 | -3.11 | -4.35 | 0.622 | -0.209 (inactive) | -1.28 | -2.34 | -0.949 (inactive)
COC(=O)[C@@]1(Cc2ccc(F)cc2)[C@H]2c3cc(C(=O)N(C)C)n(CCc4ccc(O)c(OC)c4)c3C[C@H]2CN1C(=O)c1ccccc1 | 0.558 | -0.306 | 0.364 | -0.254 | -0.364 | -0.27 | -0.763 (inactive) | -0.266 | 0.564 | -0.905 (inactive)
COc1ccc(C#Cc2ccc3c(c2)[C@]2(C(=O)N3)[C@H](c3ccc(O)cc3)N3[C@H](c4ccccc4)[C@H](c4ccccc4)OC(=O)[C@H]3[C@@H]2C(=O)O)cc1 | -0.884 | 0.943 | 0.127 | -2.24 | -2.2 | -3.68 | -0.742 (inactive) | -0.28 | -0.361 | 0.344 (inactive)
CCOC(=O)C1=CC[C@@H](c2cccc(Cl)c2)N(S(=O)(=O)c2ccc(C)cc2)C1 | -0.236 | 0.472 | 0.46 | -1.14 | -0.789 | 0.584 | 1.34 (inactive) | -0.043 | -0.51 | -0.617 (inactive)
[N-]=[N+]=Nc1ccccc1[C@H]1OC(c2ccc(OCCCO)cc2)=N[C@@]1(CCS(=O)(=O)c1ccccc1)C(=O)NCCN1CCOCC1 | 0.101 | -0.223 | 0.0355 | -0.387 | -0.161 | 0.816 | -0.374 (inactive) | 0.184 | -0.691 | 1.22 (inactive)
